The results in this text go back to PubChem BioAssay AID1259416 (Broad Institute, 2018).

“And” between values parts separate entries of the source, which are not always exact repeats. Identical values can stand only once. About 2,600 (3.8%) of roughly 69,000 compounds were called active. Only a selection was taken, and actives are over-represented in it overall. Values without a mark were called inactive. Rule as the data show it: active = activity change below about -70% (passing the limit was not always enough); inconclusive = no clear call, values can overlap the other calls.

This experiment can be described thus: T. gondii growth inhibition with IFN-gamma, primary screen, cell-based (AID 1259416).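 Also: host cells are HeLa cells infected with Toxoplasma gondii.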 As to conditions: Toxoplasma gondii growth in IFN-gamma-treated host cells; active compounds read low; concentration not given here.
As for `O=S(=O)(c1ccccc1)N1[C@H](CO)[C@@H]2c3ccccc3NC[C@@H]21`, the activity change, negative = inhibition was -13.4%.

In the case of `CCOC(=O)c1nc(N2CCN(Cc3ccc4c(c3)OCO4)CC2)c2ccccc2n1`, the activity change, negative = inhibition was 42.4%. For `Cc1nn(CC(=O)N(C)Cc2ccccc2)c(=O)c2nc(-c3ccccc3)sc12` the value was -55.4%; for `C[C@@H]1CN([C@@H](C)CO)C(=O)c2cc(NS(=O)(=O)c3ccccc3)ccc2O[C@@H](C)CCCCO[C@H]1CN(C)C(=O)C1CCCCC1`, -14.8%; for `Cc1nc2ccccc2c(=O)n1-c1cccc2ccccc12`, 0.633%. For `c1ccc(N2CCN(N=C3c4ccccc4-c4ccccc43)CC2)nc1` the value was -103% (active); for `COc1cc(CCC(C)NC(=O)c2ccc(C)cc2)ccc1OC(=O)c1ccc(C)cc1` (centres undefined), -12.5%; for `Cc1c(C(=O)N2CCCCC2)oc2ccc3c(c12)C(=O)CC1(CCCCCC1)O3`, -112% (active).

As for `Cc1ccc(CNC(=O)c2nc(Nc3ccc(C)cc3)c3ccccc3n2)cc1`, the activity change, negative = inhibition is 40.8%. As for `Cc1cc(C(=O)N2CCC3(CC2)CNC(=O)O3)c2ccc(F)cc2n1`, the activity change, negative = inhibition was 0.544%. Then `O=C(CC1COCCN1)NCCC(c1ccccc1)c1ccccc1` (centres undefined), with -9.21%. Regarding `COc1cccc(OCC(=O)NCCc2sc(-c3cccc(F)c3)nc2C)c1`, the activity change, negative = inhibition was 11.4%. Then `COC(C)c1nncn1-c1cccc2ccccc12` (centres undefined), with -48.2%; and `CN(Cc1cccnc1)C1COC2(CCN(Cc3cccs3)CC2)C1` (centres undefined), with 1.79%; and `O=C(Nc1ccccc1Oc1ccc(F)cc1)C1CC(=O)N(Cc2cccnc2)C1` (centres undefined), with 18.8%. For `Brc1ccc(CSc2cccc3cccnc23)cc1` the value was -110% (active). For `CCCC(=O)NCCc1sc(-c2cccc(F)c2)nc1C` the value was 257%. On to `CN(C)S(=O)(=O)c1ccc2c(c1)cc(C(=O)NCc1cccc(F)c1)n2Cc1ccncc1`, for which the activity change, negative = inhibition was 104%. Regarding `CC(=O)Nc1ccc(NS(=O)(=O)c2ccc3oc(=O)ccc3c2)cc1`, the activity change, negative = inhibition is 137%. On to `CCCNS(=O)(=O)c1ccc(CCC(=O)N2CCCC2)cc1`, for which the activity change, negative = inhibition is -8.43%.

Regarding `C[C@H]1CN([C@@H](C)CO)C(=O)c2cccc(NC(=O)C3CCOCC3)c2O[C@@H]1CN(C)C(=O)Nc1cccc2ccccc12`, the activity change, negative = inhibition was 5.47%. `CC(C)Cc1cc(C(=O)N2CCCC3(CN(C)C(=O)O3)C2)on1` (centres undefined): the activity change, negative = inhibition is 3.84%. Then `Cc1cccc(-c2nc(C)c(CCNC(=O)C(=O)Nc3cccc(Cl)c3)s2)c1`, with -6.82%; and `COc1ccc(C)cc1NC(=O)C(=O)NCCc1sc(-c2ccc(F)cc2)nc1C`, with 0.139%. For `O=C(COc1ccccc1Cl)Nc1ccc(Oc2ccc(F)cc2)c(C(F)(F)F)c1` the value was -7.01%. With `C[C@@H]1CCCCO[C@H](CN(C)Cc2ccc3c(c2)OCO3)[C@H](C)CN([C@@H](C)CO)C(=O)c2cc(NS(=O)(=O)c3cn(C)cn3)ccc2O1`, the activity change, negative = inhibition was 11.5%. Then `O=C(CN1CCCC1=O)N1CCCC2(C=Cc3ccccc3O2)CC1` (centres undefined), with -13.8%. For `CCCCCC(O)c1cccc(OCc2ccc3ccccc3n2)c1` (centres undefined) the value was 74.5% and 28.6%. Regarding `CCCCN(Cc1ccccc1)C(=O)c1cc2cccnc2n(Cc2ccc(Cl)cc2)c1=O`, the activity change, negative = inhibition is 28.6%. Then `CCOc1ccccc1NC(=O)OC1CCCN1C(=O)NCc1ccccc1` (centres undefined), with -2.55%. For `CC(=O)N1C[C@@H]2[C@H](c3ccccc31)[C@H](CO)N2Cc1ccc(Cl)cc1` the value was 2.64%. Take `Cc1ccccc1-c1nc2ccc(-n3cnnc3)cc2o1`: the activity change, negative = inhibition is -95.3% (active). For `Cc1nc2ccccn2c1C(=O)N1CCCC(Cn2cc(C3CC3)nn2)C1` (centres undefined) the value was 26.9%. For `CC(=O)Nc1ccccc1OC(=O)N1CCOCC1` the value was 0.117%; for `CCOc1cccc(C2c3[nH]c4ccccc4c3CCN2C(=O)c2ccccc2)c1` (centres undefined), -34.3%. For `CN(n1cnc2ccccc2c1=O)S(=O)(=O)c1cc(Cl)sc1Cl`, the activity change, negative = inhibition is -76.6% (active). For `O=C(NCc1cccnc1)c1ccc(N2CCC(NC3C4CC5CC(C4)CC3C5)CC2)cc1` (centres undefined) the value was 5.88%. For `O=c1[nH]c2ccccc2n1C1CCN(CCOc2ccccc2)CC1` the value was -49.4%; for `CN1C(=O)CCc2cc(C(=O)NCc3cccc(Cl)c3)ccc21`, -50%; for `CCOC(=O)c1oc2ccc(S(=O)(=O)Nc3ccc4[nH]c(=O)[nH]c4c3)cc2c1C`, 75.3%. For `CN(Cc1noc(C2CCC2)n1)Cc1ncccc1C(=O)O` the value was -0.548%.

Consider `CSc1nnc(SC)n1CCNC(=O)Nc1cccc(Cl)c1`, for which the activity change, negative = inhibition was -80.6% (active). For `Cc1ccc(-c2nc(Cn3nnc(C(=O)NCc4ccccn4)c3C)c(C)o2)cc1` the value was -57.8%. For `CN1CCC(NCCN(C)S(C)(=O)=O)CC1` the value was 12.1%; for `CC(=O)Nc1ccc(NC(=O)CSc2nnnn2C2CCCCC2)cc1`, 2.96%; for `Cc1noc(C)c1S(=O)(=O)Nc1ccc2c(c1)C(=O)N([C@@H](C)CO)C[C@H](C)[C@@H](CN(C)C(=O)Nc1cccc3ccccc13)OCCCC[C@H](C)O2`, 141%. As for `O=C(c1nc2sccn2c1CN1CCC(c2ccccc2Cl)C1)N1CCCCC1` (centres undefined), the activity change, negative = inhibition was 1.45%.

Consider `COc1ccccc1CCC(=O)N1CCC2(CC1)Nc1cccnc1NC2=NC(C)(C)C`, for which the activity change, negative = inhibition was 74.7%.

In the case of `Cc1cnn(Cc2nc(-c3ccc(NC(=O)c4cc(F)ccc4F)cc3)oc2C)c1`, the activity change, negative = inhibition is -88.5% (active). For `CCOC(=O)CCSc1nnc(CNc2cccc(Cl)c2)n1CCc1ccccc1`, the activity change, negative = inhibition is 19.4%. For `CN(C(=O)Nc1ccc(Cl)cc1)n1cnc2ccccc2c1=O` the value was -50.7%. Regarding `FC(F)(F)c1cccc2c(N3CCN(C4CCOCC4)CC3)ccnc12`, the activity change, negative = inhibition is -46.1%. For `COc1ccc2c(C3C(=O)c4ccccc4C3=O)nccc2c1` the value was -108% (active); for `COc1ccc(-c2[nH]ncc2CNC(=O)Cc2cccnc2)cc1`, -20.6%; for `Cc1ccc2oc(CN(CCCO)Cc3sccc3C)c(C)c2c1`, -33.4%.

For `O=C(CC1CC1)N1CC[C@@H]2[C@H](CO)Nc3ccc(-c4ccc(F)cc4)cc3[C@@H]21`, the activity change, negative = inhibition was -30.6%. For `CN1CCN(C(=O)c2cncc(N3CCC4(CCOCC4)CC3)n2)CC1` the value was -7.63%; for `CCN(CC)c1ncnc2c1cnn2CC(=O)NCc1ccccc1`, -95.8% (active). For `CN(Cc1ccn[nH]1)C(=O)c1coc(COc2cccc(F)c2F)n1` the value was 6.91%; for `O=C1CCc2cc(NC(=O)c3cc(-c4ccccc4)nc4ccccc34)ccc2N1`, -32.2%; for `Clc1ccc(C(Cn2ccnc2)OCc2ccsc2Cl)c(Cl)c1` (centres undefined), -59.6% and 3.6%. Then `Cc1nc(N)nc(C)c1CC(=O)N1CCC2(CCOCC2)CC1`, with -82.2% (active); and `O=C1CCc2cc(S(=O)(=O)Nc3cccc(Cl)c3)cc3c2N1CC3`, with -27.2%. Turning to `COc1ccc(OC)c(NC(=O)N2CCc3nc(-c4ccc(C)cc4)sc3C2)c1`, the activity change, negative = inhibition is -112% (active). Turning to `Cc1nc(-c2ccc(F)cc2)sc1-c1ccc(SCc2ccc(Br)cc2)nn1`, the activity change, negative = inhibition was -0.254%. Turning to `Cc1ccc2c(c1)C1CN(C)CCC1N2S(=O)(=O)c1ccc(Oc2ccc([N+](=O)[O-])cc2)cc1` (centres undefined), the activity change, negative = inhibition was -88.8% (active). Consider `O=C(CCC1(c2ccccc2)NC(=O)NC1=O)Nc1ccc(N2CCCCC2)c(F)c1` (centres undefined), for which the activity change, negative = inhibition was -25.7%.

With `C[C@@H]1CCCCO[C@@H](CN(C)S(=O)(=O)c2ccccc2)[C@H](C)CN([C@H](C)CO)C(=O)c2cc(NC(=O)Nc3ccc4c(c3)OCO4)ccc2O1`, the activity change, negative = inhibition was -79.4% (active). As to `C=CCn1cc(-c2c(-c3ccccc3)ncn2CCc2ccccn2)cn1`, the activity change, negative = inhibition is -1.4%. Then `COC(=O)c1ccc(-c2noc(-c3c(O)c4ccccc4[nH]c3=O)n2)cc1`, with 21.8%; and `O=C(c1ccc(F)cc1)N1CCc2c([nH]c3ccccc23)C1c1ccccc1` (centres undefined), with 63%; and `Cc1noc(C)c1S(=O)(=O)Nc1cccc2c1O[C@H](CN(C)Cc1ccc(C(F)(F)F)cc1)[C@H](C)CN([C@@H](C)CO)C2=O`, with 25.4%.

Take `CC(C)C(=O)NS(=O)(=O)c1ccc(NC(=O)c2ccccc2)cc1`: the activity change, negative = inhibition is 5.8%. As to `CC(=O)Nc1ccc(Nc2nc(-c3nnc(-c4cccc(C)c4)o3)nc3ccccc23)cc1`, the activity change, negative = inhibition is 494%. Then `CNc1cc(-c2cc(C(C)C)nc(C(F)(F)F)n2)c2cc[nH]c2n1`, with -83.6% (active); and `COc1ccccc1CN1[C@@H]2CNC[C@H]1C2c1ccc(-c2cccc(C#N)c2)cc1` (some centres undefined), with -25.9% and -32%. Then `Cc1nnsc1CNC(=O)CC1CCc2ccccc21` (centres undefined), with -7.08%; and `COc1ccc(OC)c(NC(=O)Cn2c(=O)cc(C(=O)N3CCCCC3)c3ccccc32)c1`, with 5.37%. Then `Cc1cccc(OC2CCN(C(=O)c3ccc(OCc4nonc4C)cc3)CC2)c1`, with -46.1%; and `COc1ccc(NC(=O)N2CCc3nc(-c4ccccc4)sc3C2)cc1OC`, with 32.4%. For `CC(C)(O)c1cn(C2CCN(C(=O)CCc3ccncc3)CC2)nn1`, the activity change, negative = inhibition was 5.1%.

`O=C1c2ccccc2C(=O)C1c1ccccc1`: the activity change, negative = inhibition is -11.2% and 19.1%. Consider `CCn1c(-c2cc(NC(=O)c3ccncc3)n[nH]2)cc2ccccc21`, for which the activity change, negative = inhibition is -91% (active). For `CC1=C(C(=O)NCCCN2CC(C)CC(C)C2)C2(CCN(Cc3ccccc3)CC2)OC1=O` (centres undefined) the value was -65.1%. For `O=C(NC1CC1)C1CN(Cc2cnc(NCc3ccccc3)nc2)CCN1` (centres undefined) the value was -0.724%; for `Cc1c(C(=O)N2CCC3(CC2)CC(O)(c2nccs2)CO3)oc2ccccc12` (centres undefined), -14.2%; for `CC(=O)NC1(c2ccc(F)cc2)CCN(Cc2ccc(Oc3ncccn3)cc2)CC1`, 9.39%. For `O=C1c2ccc(Nc3ccc(F)cc3F)cc2CCc2ccc(OC[C@H](O)CO)cc21` the value was -74% (active); for `Clc1cccnc1-c1cccc2[nH]ccc12`, 9.34%.
